Laboratory results published in PubChem BioAssay (NCI).
This is part of a sample that, as a whole, favours compounds with a hit. Of some 79,000 tested, about 15% had one in any assay. A number with no mark means an inactive call. Active and inactive are the calls of the source. Cut-off read from the data, not from the text of the source: active = growth inhibition above about 70%; inactive = the rest.

How the values were obtained:
[1] = NCI Yeast Anticancer Drug Screen. Data for the rad50 strain (AID 155);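 note: 0% = growth of vehicle-only cultures of the same strain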; conditions: S. cerevisiae rad50 strain growth inhibition, stronger effect = higher value
Procedure, shortened: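 Readout: growth inhibition relative to vehicle-treated cultures. Compound exposure was carried out in a genetically defined yeast strain deficient in DNA damage repair.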

[2] = NCI Yeast Anticancer Drug Screen. Data for the mec2-1 strain (AID 157); conditions: S. cerevisiae mec2-1 strain, stronger effect = higher value
Procedure, shortened: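 Using mec2-1 yeast: add compound, measure growth, express inhibition versus vehicle-treated cultures.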

[3] = NCI Yeast Anticancer Drug Screen. Data for the sgs1 mgt1 strain (AID 161);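 note: 0% = growth of cultures given vehicle only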; conditions: S. cerevisiae sgs1 mgt1 strain, stronger effect = higher value
Procedure, shortened: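 Percent growth inhibition was derived by comparing compound-exposed mutant yeast with vehicle-exposed cultures. The strain carries alterations in DNA damage repair.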

[4] = NCI Yeast Anticancer Drug Screen. Data for the cln2 rad14 strain (AID 165);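 note: 0% = growth equal to vehicle treated cultures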; conditions: S. cerevisiae cln2 rad14 strain, stronger effect = higher value
Procedure, shortened: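 Yeast strain cln2 rad14, bearing defects in cell cycle control and DNA repair, serves as the test system; values reflect growth inhibition compared with vehicle.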

[5] = NCI Yeast Anticancer Drug Screen. Data for the bub3 strain (AID 167); conditions: S. cerevisiae bub3 mutant strain, stronger effect = higher value
Procedure, shortened: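 Readout: yeast growth inhibition, expressed relative to vehicle-only wells. The test organism is a mutant strain from a panel with lesions in DNA repair or checkpoint genes.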

[6] = NCI Yeast Anticancer Drug Screen. Data for the mlh1 rad18 strain (AID 175); conditions: S. cerevisiae mlh1 rad18 strain growth inhibition, stronger effect = higher value
Procedure, shortened: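 Steps: expose repair-defective yeast to compound; measure growth; express inhibition against vehicle-treated controls.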

[7] = at 5.0 µM (retest, dose inferred, filed as 0.5)
[8] = at 50.0 µM (retest, dose inferred, filed as 5.0)

Nc1nc(=O)[nH]c([O-])c1N=O.Nc1nc(=O)[nH]c([O-])c1N=O.[Ag+].[Ag+]
growth inhibition [1, 7]: 37%
growth inhibition [1, 8]: -25%
growth inhibition ([1]; at 50.0 µM): 96.8% (active)
growth inhibition [2, 7]: 44%
growth inhibition [2, 8]: -8%
growth inhibition ([2]; at 50.0 µM): 98.7% (active)
growth inhibition [3, 7]: 63%
growth inhibition [3, 8]: -28%
growth inhibition ([3]; at 50.0 µM): 92.9% (active)
growth inhibition [4, 7]: 28%
growth inhibition [4, 8]: -17%
growth inhibition ([4]; at 50.0 µM): 98.8% (active)
growth inhibition [5, 7]: 76% (active)
growth inhibition [5, 8]: -28%
growth inhibition ([5]; at 50.0 µM): 99.2% (active)
growth inhibition [6, 7]: 36%
growth inhibition [6, 8]: -21%
growth inhibition ([6]; at 50.0 µM): 96.9% (active)

O=c1c2cnccc2cc2c3ccccc3ccn12
growth inhibition [1, 7]: 47%
growth inhibition [1, 8]: 93% (active)
growth inhibition ([1]; at 50.0 µM): 91.8% (active)
growth inhibition [2, 7]: 12%
growth inhibition [2, 8]: 58%
growth inhibition ([2]; at 50.0 µM): 41.5%
growth inhibition [3, 7]: 9%
growth inhibition [3, 8]: 64%
growth inhibition ([3]; at 50.0 µM): 6.75%
growth inhibition [4, 7]: 3%
growth inhibition [4, 8]: 42%
growth inhibition ([4]; at 50.0 µM): 74.8% (active)
growth inhibition [5, 7]: 5%
growth inhibition [5, 8]: 37%
growth inhibition ([5]; at 50.0 µM): 2.45%
growth inhibition [6, 7]: 26%
growth inhibition [6, 8]: 87% (active)
growth inhibition ([6]; at 50.0 µM): 64%

O=C(N(c1ccc(Cl)cc1)c1ccc(Cl)cc1)C(Cl)(Cl)Cl
growth inhibition [1, 7]: 20%
growth inhibition [1, 8]: 68%
growth inhibition ([1]; at 50.0 µM): -13.9%
growth inhibition [2, 7]: 23%
growth inhibition [2, 8]: 63%
growth inhibition ([2]; at 50.0 µM): 5.7%
growth inhibition [3, 7]: 14%
growth inhibition [3, 8]: 69%
growth inhibition ([3]; at 50.0 µM): 4.95%
growth inhibition [4, 7]: 14%
growth inhibition [4, 8]: 65%
growth inhibition ([4]; at 50.0 µM): -7.95%
growth inhibition [5, 7]: 33%
growth inhibition [5, 8]: 74% (active)
growth inhibition ([5]; at 50.0 µM): -1.25%
growth inhibition [6, 7]: 38%
growth inhibition [6, 8]: 74% (active)
growth inhibition ([6]; at 50.0 µM): 18.1%

CCCC[N-]CC(O)C[NH-].O=C(O)CC(=O)O.[Pt+2] (stereo not given)
growth inhibition [1, 7]: 2%
growth inhibition [1, 8]: 6%
growth inhibition ([1]; at 50.0 µM): 11.6%
growth inhibition [2, 7]: -10%
growth inhibition [2, 8]: -23%
growth inhibition ([2]; at 50.0 µM): 23.2%
growth inhibition [3, 7]: 1%
growth inhibition [3, 8]: 6%
growth inhibition ([3]; at 50.0 µM): 22.2%
growth inhibition [4, 7]: 1%
growth inhibition [4, 8]: 7%
growth inhibition ([4]; at 50.0 µM): 80% (active)
growth inhibition [5, 7]: 3%
growth inhibition [5, 8]: 4%
growth inhibition ([5]; at 50.0 µM): 0.55%
growth inhibition [6, 7]: 0%
growth inhibition [6, 8]: -7%
growth inhibition ([6]; at 50.0 µM): 29.9%

OC(CBr)C[n+]1cccc2cc(Cl)ccc21 (stereo not given)
growth inhibition [1, 7]: 6%
growth inhibition [1, 8]: 5%
growth inhibition ([1]; at 50.0 µM): -40%
growth inhibition [2, 7]: 1%
growth inhibition [2, 8]: 3%
growth inhibition ([2]; at 50.0 µM): -13.4%
growth inhibition [3, 7]: -1%
growth inhibition [3, 8]: 9%
growth inhibition ([3]; at 50.0 µM): -28.6%
growth inhibition [4, 7]: -1%
growth inhibition [4, 8]: -6%
growth inhibition ([4]; at 50.0 µM): 39.8%
growth inhibition [5, 7]: -1%
growth inhibition [5, 8]: 6%
growth inhibition ([5]; at 50.0 µM): 2.8%
growth inhibition [6, 7]: 2%
growth inhibition [6, 8]: -2%
growth inhibition ([6]; at 50.0 µM): -5.8%

C/C(=N\O)c1ccc2c3c(ccc([N+](=O)[O-])c13)CC2
growth inhibition [1, 7]: -2%
growth inhibition [1, 8]: 9%
growth inhibition ([1]; at 50.0 µM): 13.2%
growth inhibition [2, 7]: -9%
growth inhibition [2, 8]: 7%
growth inhibition ([2]; at 50.0 µM): 29.2%
growth inhibition [3, 7]: -9%
growth inhibition [3, 8]: -2%
growth inhibition ([3]; at 50.0 µM): -6.4%
growth inhibition [4, 7]: 0%
growth inhibition [4, 8]: -5%
growth inhibition ([4]; at 50.0 µM): 34.9%
growth inhibition [5, 7]: 0%
growth inhibition [5, 8]: 7%
growth inhibition ([5]; at 50.0 µM): 85.2% (active)
growth inhibition [6, 7]: 8%
growth inhibition [6, 8]: 30%
growth inhibition ([6]; at 50.0 µM): 88.5% (active)

CNC(=O)OCC1=CC(=O)C(OC)=C(OC)C1=O
growth inhibition [1, 7]: -15%
growth inhibition [1, 8]: -8%
growth inhibition ([1]; at 50.0 µM): 4.5%
growth inhibition [2, 7]: -12%
growth inhibition [2, 8]: -14%
growth inhibition ([2]; at 50.0 µM): 11.9%
growth inhibition [3, 7]: -10%
growth inhibition [3, 8]: -2%
growth inhibition ([3]; at 50.0 µM): 28.4%
growth inhibition [4, 7]: -6%
growth inhibition [4, 8]: -5%
growth inhibition ([4]; at 50.0 µM): 9.55%
growth inhibition [5, 7]: -9%
growth inhibition [5, 8]: -6%
growth inhibition ([5]; at 50.0 µM): -20.6%
growth inhibition [6, 7]: -8%
growth inhibition [6, 8]: -5%
growth inhibition ([6]; at 50.0 µM): 8.95%

c1cc(SSc2ccncc2)ccn1
growth inhibition [1, 7]: 47%
growth inhibition [1, 8]: 100% (active)
growth inhibition ([1]; at 50.0 µM): 51.1%
growth inhibition [2, 7]: 50%
growth inhibition [2, 8]: 100% (active)
growth inhibition ([2]; at 50.0 µM): 85.5% (active)
growth inhibition [3, 7]: 55%
growth inhibition [3, 8]: 100% (active)
growth inhibition ([3]; at 50.0 µM): 56.8%
growth inhibition [4, 7]: 34%
growth inhibition [4, 8]: 97% (active)
growth inhibition ([4]; at 50.0 µM): 42%
growth inhibition [5, 7]: 45%
growth inhibition [5, 8]: 69%
growth inhibition ([5]; at 50.0 µM): 92.6% (active)
growth inhibition [6, 7]: 65%
growth inhibition [6, 8]: 100% (active)
growth inhibition ([6]; at 50.0 µM): 82.1% (active)

Cc1c(N)nc(C2CC(=O)N2CC(N)C(N)=O)nc1C(=O)NC(C(=O)NC(C)C(O)C(C)C(=O)NC(C(=O)NCCc1nc(-c2nc(C(=O)NCCNCC(C)O)cs2)cs1)C(C)O)C(OC1OC(CO)C(O)C(O)C1OC1OC(CO)C(O)C(OC(N)=O)C1O)c1cnc[nH]1 (stereo not given)
growth inhibition [1, 7]: 94% (active)
growth inhibition [1, 8]: 97% (active)
growth inhibition ([1]; at 50.0 µM): 92.7% (active)
growth inhibition [2, 7]: 82% (active)
growth inhibition [2, 8]: 99% (active)
growth inhibition ([2]; at 50.0 µM): 93.3% (active)
growth inhibition [3, 7]: 87% (active)
growth inhibition [3, 8]: 98% (active)
growth inhibition ([3]; at 50.0 µM): 93.3% (active)
growth inhibition [4, 7]: 61%
growth inhibition [4, 8]: 92% (active)
growth inhibition ([4]; at 50.0 µM): 90.6% (active)
growth inhibition [5, 7]: 77% (active)
growth inhibition [5, 8]: 96% (active)
growth inhibition ([5]; at 50.0 µM): 93.8% (active)
growth inhibition [6, 7]: 97% (active)
growth inhibition [6, 8]: 98% (active)
growth inhibition ([6]; at 50.0 µM): 92.5% (active)

CC1NC(=O)OC1(C)c1ccccc1 (stereo not given)
growth inhibition [1, 7]: 3%
growth inhibition [1, 8]: -3%
growth inhibition ([1]; at 50.0 µM): 50.5%
growth inhibition [2, 7]: -5%
growth inhibition [2, 8]: -12%
growth inhibition ([2]; at 50.0 µM): 9.2%
growth inhibition [3, 7]: 2%
growth inhibition [3, 8]: 2%
growth inhibition ([3]; at 50.0 µM): -7.5%
growth inhibition [4, 7]: 1%
growth inhibition [4, 8]: -4%
growth inhibition ([4]; at 50.0 µM): -35.8%
growth inhibition [5, 7]: 10%
growth inhibition [5, 8]: 30%
growth inhibition ([5]; at 50.0 µM): 12.1%
growth inhibition [6, 7]: 12%
growth inhibition [6, 8]: 1%
growth inhibition ([6]; at 50.0 µM): -20.6%
